Experimental data as given in PubChem BioAssay AID588727 (Southern Research Specialized Biocontainment Screening …, 2011).
The campaign covered roughly 350,000 compounds. About 450 (0.13%) were called active. How the calls were made is not given here. A selection follows. Results with a measured potency or affinity are listed apart.

Test: inhibitors of VEEV TC-83 cytopathic effect, confirmation, Vero cells (AID 588727)
Settings: VEEV TC-83 cytopathic effect inhibition, at 20 µM
[1] = stronger effect = higher value unless noted

CCC(CC)c1nc(C(N)=O)c2[nH]c(=O)n(-c3ccc(OC)c(OC)c3)c2n1
inhibition [1]: 1.45% (inactive)

NNc1nc(-c2ccccc2)cc(-c2ccc(Br)cc2)n1
inhibition [1]: 7.9% (inactive)

CN1OC[C@@H]2CN(C(=O)C(C)(C)C)[C@H](c3cccc(Br)c3)C[C@@H]21
inhibition [1]: inactive

Clc1ccc(-c2cc(C3CCNCC3)[nH]n2)cc1
inhibition [1]: 0.74% (inactive)

c1ccc2c(-c3cc(C4CCNCC4)[nH]n3)cccc2c1
inhibition [1]: 6.53% (inactive)

CC(OC(=O)c1cc(S(=O)(=O)N2CCOCC2)ccc1F)C(=O)NCC1CCCCC1 (stereo not given)
inhibition [1]: 0.1% (inactive)

O=C(N/N=C/c1cccnc1)c1ccc(NC(=O)c2ccccc2Cl)cc1
inhibition [1]: 1.2% (inactive)

O=C(NCCN1CCN(C(=O)c2cccc(OC(F)F)c2)CC1)c1cccc(OC(F)F)c1
inhibition [1]: 0.88% (inactive)

O=C(N[C@@H]1CCC(=O)N(CC[C@H](Sc2ccc(Br)cc2)c2ccccc2)CC1)OCc1ccccc1
inhibition [1]: 1.21% (inactive)

Cc1ccc(-c2csc(NC(=O)/C=C/c3cccs3)n2)cc1C
inhibition [1]: 7.86% (inactive)

O=C(/C=C/c1cccs1)Nc1nc(-c2ccccc2)cs1
inhibition [1]: 10.2% (inactive)

COc1ccc(OC)c(/C=N/n2c(COc3ccccc3)n[nH]c2=S)c1
inhibition [1]: 1.2% (inactive)

Cc1sc(NC(=S)NC(=O)c2ccco2)c(C#N)c1C
inhibition [1]: 0.86% (inactive)

Cc1sc(NC(=S)NC(=O)c2ccccc2)c(C#N)c1C
inhibition [1]: 1.72% (inactive)

Cc1cccc(S(=O)(=O)N(C)C[C@H]2OCc3cn(nn3)CCCC(=O)N([C@@H](C)CO)C[C@@H]2C)c1
inhibition [1]: 0.62% (inactive)

O=S(=O)(c1ccc(F)cc1)N1CCC2(CC1)OCCO2
inhibition [1]: 0.49% (inactive)

COC(C[C@H](O)C[C@H](O)[C@@H](C)OCc1ccccc1)OC
inhibition [1]: 0.19% (inactive)

CCn1c(C)nc2cc(C(=O)OCCC(F)(F)F)ccc21
inhibition [1]: 8.24% (inactive)

CCn1c(C)nc2cc(C(=O)OC)ccc21
inhibition [1]: 0.32% (inactive)

Cc1cc(C)nc(NS(=O)(=O)c2ccc(NC(=O)c3ccc(N4C(=O)CCC4=O)cc3)cc2)n1
inhibition [1]: inactive

Nc1ccn([C@@H]2O[C@H](CO)[C@@H](O)[C@H]2O)c(=O)n1
inhibition [1]: 0.98% (inactive)

Nc1ccn([C@@H]2O[C@H](CO)[C@@H](O)[C@@H]2O)c(=O)n1
inhibition [1]: inactive

CNC(=S)N(Cc1ccccc1)Cc1cccnc1
inhibition [1]: 3.13% (inactive)

CCOC(=O)c1c(NC(=O)CSc2nnc(-c3ccccc3)o2)sc(C(C)=O)c1C
inhibition [1]: 2.08% (inactive)

CC(OC(=O)/C=C/c1cccc(C(F)(F)F)c1)C(=O)NC1CCCCC1C (stereo not given)
inhibition [1]: 3.48% (inactive)

CNC(=O)C(=O)Nc1ccc(C)cc1C
inhibition [1]: 0.04% (inactive)

Cc1ccc(NC(=O)/C(C#N)=N/Nc2ccc(C(=O)O)cc2)c(C)c1
inhibition [1]: 1.78% (inactive)

CC(=O)/C(C#N)=C1\NC(=O)C(Cc2ccc(F)cc2)S1 (stereo not given)
inhibition [1]: 9.23% (inactive)

CCOC(=O)c1ccc(CC2S/C(=C(\C#N)C(C)=O)NC2=O)cc1 (stereo not given)
inhibition [1]: 1.08% (inactive)

C/C(=N\N=C1\NC(=O)C(Cc2ccccc2)S1)c1ccccc1 (stereo not given)
inhibition [1]: 1.26% (inactive)

CC(C)=N/N=C1/NC(=O)C(Cc2ccccc2)S1 (stereo not given)
inhibition [1]: 2.54% (inactive)

CN1CCN(c2ccc3nccnc3c2)CC1
inhibition [1]: 0.19% (inactive)

CN1CCN(c2nc3cc(N4CCOCC4)ccc3s2)CC1
inhibition [1]: inactive

O=C1CNC(=O)/C(=C\c2ccc(F)cc2)N1
inhibition [1]: inactive

CCOC(=O)COc1cc2c3c(c(=O)oc2cc1C)CCCC3
inhibition [1]: 1.83% (inactive)

CCOC(=O)CSc1nnc(NC(=O)CN2CCCCC2)s1
inhibition [1]: inactive

CC(=O)Nc1ccc(S(=O)(=O)N(C)CC(=O)OC(C)C(=O)NC2(C#N)CCCCC2)cc1 (stereo not given)
inhibition [1]: 0.4% (inactive)

CCOc1cc(CNCCCN2CCOCC2)ccc1OCC(=O)NC(C)(C)C
inhibition [1]: 0.44% (inactive)

COc1ccc(NC(=O)COc2ccc(CNCCCN3CCOCC3)cc2OC)cc1
inhibition [1]: inactive

CCCCn1c(=S)[nH]c2ncccc2c1=O
inhibition [1]: 1.76% (inactive)

COc1ccc(N2CCN(CCCn3c(=S)[nH]c4ncccc4c3=O)CC2)cc1
inhibition [1]: 26.7% (inactive)

Cc1ccc2oc(=O)cc(/C=C/c3ccccc3)c2c1
inhibition [1]: 0.72% (inactive)

Cc1ccccc1C(=O)NN1C(=O)CSC1=S
inhibition [1]: 0.35% (inactive)

CCc1ccc(C2CC(=O)N(c3cccc(F)c3)C3=C2C(=O)OC3)cc1 (stereo not given)
inhibition [1]: inactive

Cc1cc(C)cc(NC(=O)[C@H](Cc2c[nH]c3ccccc23)NC(=O)[C@@H]2Cc3ccccc3CN2)c1
inhibition [1]: 0.29% (inactive)

Cc1cccc(NC(=O)[C@@H](CC(C)C)NC(=O)[C@@H]2Cc3ccccc3CN2)c1
inhibition [1]: inactive

Cc1ccc(NC(=O)[C@H](Cc2ccccc2)NC(=O)[C@@H]2Cc3ccccc3CN2)c(C)c1
inhibition [1]: 1.94% (inactive)

COc1ccccc1CNC(=O)[C@H](Cc1c[nH]c2ccccc12)NC(=O)[C@@H]1Cc2ccccc2CN1
inhibition [1]: 0.04% (inactive)

CC(NC(=O)[C@H](Cc1c[nH]c2ccccc12)NC(=O)[C@@H]1Cc2ccccc2CN1)c1ccccc1 (stereo not given in full)
inhibition [1]: inactive

Cc1ccc(NC(=O)[C@H](NC(=O)[C@@H]2Cc3ccccc3CN2)c2ccccc2)c(C)c1
inhibition [1]: 1.71% (inactive)

CC(C)C[C@H](NC(=O)[C@@H]1Cc2ccccc2CN1)C(=O)Nc1ccc(C(C)C)cc1
inhibition [1]: 0.75% (inactive)

COc1ccc(CNC(=O)[C@H](Cc2c[nH]c3ccccc23)NC(=O)[C@@H]2Cc3ccccc3CN2)cc1
inhibition [1]: inactive

O=C(O)c1cc(S(=O)(=O)Nc2cccc(S(=O)(=O)N3CCCC3)c2)ccc1Cl
inhibition [1]: 0.74% (inactive)

Cc1ccc(C(=O)Nc2cccnc2Oc2ccc(Cl)cc2)cc1
inhibition [1]: 7.89% (inactive)

O=C(O)c1ccc(Cl)c(S(=O)(=O)N(Cc2ccccc2)c2ccccc2Cl)c1
inhibition [1]: inactive

CCC(O)CC(C(=O)NNc1ccccc1)C(=O)NNc1ccccc1 (stereo not given)
inhibition (stronger effect = higher value): 1.75% (inactive) | inhibition (measured here: 10K pilot screen inhibition, stronger effect = higher value): 1.77%

COc1ccc(OCc2cc(/C=N\NC(=O)c3ccccc3)ccc2OC)cc1
inhibition [1]: 7.93% (inactive)

COc1cccc(NC(=O)[C@H](CC(C)C)NC(=O)[C@@H]2Cc3ccccc3CN2)c1
inhibition [1]: 0.34% (inactive)

COc1cccc(NC(=O)[C@H](Cc2ccccc2)NC(=O)[C@@H]2Cc3ccccc3CN2)c1
inhibition [1]: 2.9% (inactive)
